Rows were chosen to be rich in hits. Some 2.7% of all compounds tested hit in one or more screens of this group.
Nrf2 activator: Nrf2 pathway activation | Potency, µM (doses to about 46.1 µM), for inactives: top-dose activation, usual class: activators | AREc32 ARE-luciferase reporter (MCF7-derived line), luminescence, 24 h | 410,000 tested, 0.31% active | AID 624171; note: potency is the fitted concentration of half-maximal effect; % of control where 0% means no effect; nearly all actives have a fitted effect of over 65% in size
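Reporter line AREc32 (ARE-Fluc), seeded overnight in OPTI-MEM with 5% FBS; compound pin-transferred, 24 hr at 37 deg C, 5% CO2; luminescent read-out.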
A549 tox: counter-screen for Nrf2 inhibitors: cytotoxicity in A549 cells. A549 ARE-Fluc cells, CellTiter-Fluor viability, 18-24 h. Potency, µM (doses to about 46 µM), without a hit: at the top dose activity change, negative = cytotoxicity, hits mostly inhibitors. 390,000 tested, 0.16% active; note: potency is the fitted concentration of half-maximal effect; % is set by controls: 0 for no effect and ±100 for the full control effect
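A549 ARE-Fluc cells in 5% FBS OPTI-MEM, 5000 cells/well, rested 2 h then exposed to compounds in concentration-response for 18-24 h at 37 °C. Viability by CellTiter-Fluor fluorescence (Ex 405/Em 525) after 30 min; luciferase luminescence (BugLite, 15 min, RT) read afterwards.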
ERG-DNA inh: blocks human ERG Ets domain binding to DNA. fluorescence polarization, His-ERG Ets domain / labelled DNA. 370,000 tested, 0.028% active. P11308. Potency, µM (doses to about 76.9 µM), inactives show at the highest dose FP activity, negative = inhibition, actives largely listed as inhibitors; active = well fitted inhibition curve with a large enough effect in the polarisation, with a control signal flat; inconclusive = small, poorly fitted or top-dose-only effect, or effect the other way, or a change in a side signal; inactive = no such curve, though single readings can be large or run the other way; the % refers to the polarisation;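 note: polarization taken with two DNA probes labelled with fluorescein and Texas red; potency is the fitted concentration of half-maximal effect; % of control where 0% means no effect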
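His-tagged ERG Ets domain (1 uM in the protein solution; 300mM KCl, 50mM Tris-HCl, 1mM EDTA, 1mM DTT, pH 7.5) received compound, then a probe mix of 5 nM fluorescein-DNA and 100nM Texas-615-DNA. Fluorescence polarization was read for both dyes.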
12-LOX inh: inhibitors of human 12S-lipoxygenase ALOX12. purified 12hLO, xylenol orange hydroperoxide absorbance. Potency, µM (titrated, usually from 108 µM), without a hit: at the top dose activity change, negative = inhibition, actives largely listed as inhibitors. P18054. 580,000 tested, 1.1% active. AID 1671190; note: potency is the fitted concentration of half-maximal effect; % is set by controls: 0 for no effect and ±100 for the full control effect
Target sequence (P18054 whole entry, looked up): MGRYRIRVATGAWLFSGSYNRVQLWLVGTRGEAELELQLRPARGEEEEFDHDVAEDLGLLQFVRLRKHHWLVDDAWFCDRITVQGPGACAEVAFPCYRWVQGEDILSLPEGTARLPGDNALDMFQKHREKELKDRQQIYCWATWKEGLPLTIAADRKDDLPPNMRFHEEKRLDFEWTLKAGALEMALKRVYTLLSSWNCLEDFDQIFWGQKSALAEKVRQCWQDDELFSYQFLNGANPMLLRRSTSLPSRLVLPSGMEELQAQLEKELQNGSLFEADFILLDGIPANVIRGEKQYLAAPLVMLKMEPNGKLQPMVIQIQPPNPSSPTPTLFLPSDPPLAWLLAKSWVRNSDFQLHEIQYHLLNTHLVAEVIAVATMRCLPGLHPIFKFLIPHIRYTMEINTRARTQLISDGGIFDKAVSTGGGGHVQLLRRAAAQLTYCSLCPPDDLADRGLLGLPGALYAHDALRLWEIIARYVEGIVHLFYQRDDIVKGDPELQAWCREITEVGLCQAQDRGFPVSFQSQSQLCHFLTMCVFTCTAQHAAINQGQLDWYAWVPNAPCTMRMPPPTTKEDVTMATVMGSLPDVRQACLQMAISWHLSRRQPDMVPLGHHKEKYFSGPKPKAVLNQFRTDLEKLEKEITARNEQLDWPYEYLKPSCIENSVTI
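Hydroperoxide product was detected by ferrous iron/xylenol orange as the 573 to 405 nm absorbance ratio. Arachidonic acid at 40 uM (final) was turned over for 30 min at room temperature by 150 nM human 12hLO, pH 7.0 Hepes buffer, after 15 min compound preincubation.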
LDHA block: inhibitors of human lactate dehydrogenase A. P00338. purified LDHA, NADH/diaphorase-resazurin fluorescence; stronger effect = lower value. activity change, % (values are at about 110 or 230 µM). 480,000 tested, 0.15% active. AID 1347041; in the data active = activity change below about -30%; inconclusive = mostly about -25% to -30%;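 note: plate controls were DMSO wells for no effect and wells without enzyme for full effect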
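Human LDH5 (2 nM) was incubated with 0.06 mM NADH and 0.2 mM pyruvate for 5 min at room temperature in Tris pH 7.4. Remaining NADH was coupled through diaphorase/resazurin, and resorufin fluorescence was read at 0 and 20 min.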
Nrf2 inh: inhibitors of Nrf2 signaling; A549 ARE-Fluc reporter, luciferase luminescence, 18-24 h; Potency, µM (highest dose often 46 µM), without a hit: at the top dose activity change, negative = inhibition, usual class: inhibitors; 360,000 tested, 2.1% active; AID 504444; note: potency is the fitted concentration of half-maximal effect; % is set by controls: 0 for no effect and ±100 for the full control effect; nearly all actives have a fitted effect of over 60% in size
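Nrf2 activity is the BugLite luminescence, read 15 min after reagent at room temperature, following CellTiter-Fluor cytotoxicity readout (30 min, 37C). Compound titrations were applied for 18-24 h to 5000 A549 ARE_Fluc cells/well in 5% FBS OPTI-MEM.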
* hit, by the source's call; ? = inconclusive; · = no result shown; [ ] = dose if it differs, or a comment. Unless noted, calls come from the whole dose curve; as a rule, active = well fitted curve in the direction sought with a large enough effect; inconclusive = small, poorly fitted or top-dose-only effect, or another doubt; inactive = no such curve, though single readings can be large; an effect the other way counts as inactive or inconclusive.

SMILES	Nrf2 activator	A549 tox	ERG-DNA inh	12-LOX inh	LDHA block	Nrf2 inh
COc1ccc(-n2nc3cc(C)c(N)c(Br)c3n2)cc1	14%	1%	7%	28µM*	26	?
CCN(C(=O)Cn1nnc2sc(-c3ccccc3)cc2c1=O)c1cccc(C)c1	4.5µM*	11%	-1%	?	-4	26%
Cc1cc(SCC(=O)c2ccc(Cl)cc2)nc(=O)[nH]1	0%	-6%	16%	20µM*	0	?
Cc1c(Cl)cccc1NC(=S)NCCc1ccc(C(F)(F)F)cc1	2%	?	-4%	40µM*	-2	?
C=CCNC(=O)/C(C#N)=C/c1c(N(Cc2ccccc2)Cc2ccccc2)nc2ccccn2c1=O	1%	?	10%	-26%	-1	26µM*
Cc1ccc(Cl)cc1N1CCN(S(=O)(=O)c2cccc(S(=O)(=O)N3CCCC3)c2)CC1	-1%	-3%	17%	0%	-4	·
CC1=CCC(=C(C)C)CC1	·	·	·	-70%[176 µM]	·	·
Cc1ccc2[nH]c3c(c2c1)CN(C(=O)CN1CCN(c2cccc(C)c2C)CC1)CC3	5%	?	-1%	40µM*	19	·
COC(=O)[C@]1(Sc2ccc(OC)cc2)CC(=O)N[C@@H]1c1ccccc1	4%	·	·	?	5	·
COc1cc(OC)c2c(C)c(CC(=O)Nc3ccc4c(c3)OCCO4)c(=O)oc2c1	·	·	·	?	0	·
COc1ccc(OCC(O)CN2CCCCCC2)cc1 (stereo not drawn)	0%	0%	9%	?	-8	3%
CCCCN(C)C(=O)c1sc2nc(C(C)(C)C)nc(C)c2c1C	·	·	·	7%	2	·
S=C(Nc1cccc2ccccc12)N[C@H]1CO[C@H]2[C@@H]1OC[C@H]2OCc1ccccc1	·	·	·	63µM*	·	·
O=S(=O)(Nc1ccc(Nc2ccccc2)cc1)c1ccc(F)cc1	0%	-5%	-3%	28%	4	18%
OC(C#CCN1CCC(c2ccccc2)C1)(c1ccccc1)C1CCCCC1 (stereo not drawn)	·	·	·	0.89µM*	20	·
CCNC(=S)N(CCc1c(C)[nH]c2ccc(C)cc12)Cc1cc(OC)c(OC)c(OC)c1	2%	-30%	7%	-19%	-2	18µM*
COC(=O)c1sccc1NC(=O)c1cccc(Cl)c1	8.9µM*	4%	-10%	67%	-7	5%
Cc1cccc(/C=N/n2c(-c3ccccc3)n[nH]c2=S)c1O	0%	3%	-3%	4.5µM*	-2	-4%
COC(=O)[C@@H]1Cc2c([nH]c3ccccc23)[C@H]2C[C@H](NCCCn3ccnc3)C[C@@H](c3ccccc3F)N21	·	·	·	24%	·	·
COc1cc(C2CC(=O)Nc3c2ncn3-c2cccc(C(F)(F)F)c2)cc2c1OCO2 (stereo not drawn)	·	·	·	?	33	·
CC(=O)Nc1ccc(CNC(=O)c2cc(=O)[nH]c3ccccc23)cc1	·	·	·	7%	7	·
COc1ccccc1NS(=O)(=O)c1cc(N)ccc1N1CCCCC1	0%	-14%	11%	?	3	?
Cc1oc(-c2cccs2)nc1CC(=O)N1CCOC(C)C1 (stereo not drawn)	·	·	·	-6%	-3	·
S=C(NCc1ccccc1)NCc1ccc(CNC(=S)NCc2ccccc2)cc1	0%	11%	0%	25µM*	-3	-13%
Cc1ccc(S(=O)(=O)Nc2cccc3c2O[C@H](CN(C)C(=O)Nc2ccc(C(F)(F)F)cc2)[C@@H](C)CN([C@H](C)CO)C3=O)cc1	4%	-18%	10%	3%	6	18µM*
SMILES	Nrf2 activator	A549 tox	ERG-DNA inh	12-LOX inh	LDHA block	Nrf2 inh
O=C(C1CN(C(=O)c2ccc(Cl)c(Cl)c2)c2ccccc2O1)N1CCOCC1 (stereo not drawn)	·	·	·	?	1	·
CCOCCCn1c(=O)c2ccccc2n2c(=S)[nH]nc12	0%	13%	6%	4µM*	0	4%
O=[N+]([O-])c1cccc(N/N=C/c2cccc(O)c2O)c1	16%	-13%	-4%	11µM*	29	?
COc1ccc(Cn2cccc(NC(=O)Nc3cccc(OC)c3)c2=O)cc1	0%	?	13%	-3%	3	5.2µM*
N#Cc1ccc(OCc2noc(-c3ccc(Cl)cc3)n2)c(Cl)c1	·	·	·	?	-4	·
CN1C[C@@H](NC(=O)c2ccc(-c3ccccc3)cc2)C[C@H]1c1nc(-c2ccc(Cl)cc2)no1	·	·	·	-20%	·	·
Cc1cc(C(=O)Nc2cccc(/C=C/C(=O)O)c2)c(C)o1	0%	3%	-9%	-11%	-13	-4%
CC(C)(C)C(=O)Nc1cc(S(=O)(=O)Nc2ccc(Cl)cc2)ccc1O	0%	1%	25%	40µM*	-17	8%
C=CCN(CC=C)S(=O)(=O)c1ccc(NC(=S)NC(=O)c2ccco2)cc1	0%	0%	5%	?	-3	·
Cc1ccc(C(=O)NC(=S)Nc2ccc(CN3CCOCC3)cc2)cc1	0%	-1%	-1%	35µM*	-2	?
CCCc1nc(C#N)c(N2CCN(c3cccc(Cl)c3)CC2)o1	·	·	·	?	8	·
O=Cc1ccc2c(c1)OCCOCCOCCO2	·	·	·	-7%	1	·
CC(C)(C)CCN1CC(Oc2cccc(C(=O)N3CCOCC3)c2)C1	·	·	·	22µM*	·	·
O=C(CC1SC(N2CCCC2)=NC1=O)Nc1ccc(C(=O)Nc2ncccc2O)cc1 (stereo not drawn)	16µM*	-1%	-21%	2%	5	14%
FC(F)(F)c1ccccc1-c1cncnc1NCCN1CCOCC1	·	·	·	18µM*	·	·
C/C(=N\NC(=O)c1nnn(-c2nonc2N)c1-c1ccccc1)c1ccccc1O	-1%	-7%	-5%	-15%	-5	4.6µM*
CC1=C([N+](=O)[O-])C(c2ccc(O)c(O)c2)NC(=O)N1 (stereo not drawn)	0%	2%	-6%	28µM*	3	11%
Cc1ccc(-n2nc3c(c2NC(=O)C(C)(C)C)CSC3)c(C)c1	0%	2%	3%	14%	1	-33%
CN1CCCN(C(=O)c2ccc(F)cc2)c2ccccc21	·	·	·	14%	·	·
O=C(NCc1ccc(Cl)cc1)c1cccnc1	0%	-1%	1%	-8%	-1	-26%
Cc1c(CCNC(=O)c2ccc3c(c2)OCO3)sc2nc(-c3ccc(F)cc3)nn12	·	·	·	-20%	4	·
COc1cc(C2C=C(C34CC5CC(CC(C5)C3)C4)NC(=S)N2)cc(OC)c1OC (stereo not drawn)	0%	-13%	10%	40%	1	23µM*
COc1ccc(-c2nc3c(s2)CN(C(C(=O)O)c2c[nH]c4cc(F)ccc24)CC3)cc1 (stereo not drawn)	·	·	·	?	4	·
O=c1c2cnc3nc(C(F)(F)F)nn3c2ccn1-c1cc(Cl)ccc1Cl	·	·	·	-21%	1	·
CC1=C/C(=N\NC(=S)Nc2cccc(C(F)(F)F)c2)CC1	·	·	·	?	-25	·
CCN(CC)c1ccc(/C=N/Nc2nc3ccccc3[nH]2)c(O)c1	14%	?	10%	?	6	26µM*
CCN(CC)CC(=O)Nc1cc(N(C)C)nc2ccccc12	2%	-1%	-18%	0%	-33*	4%
COc1cc(-c2nc(CN3CCCC(CN)C3)c(C)o2)cc2c1OCO2 (stereo not drawn)	·	·	·	-12%	·	·
COc1ccccc1NC(=O)N1CCN(c2ccc3nnc(-c4ccc(F)cc4)n3n2)CC1	8%	-9%	-16%	-14%	6	9.2µM*

High-throughput results from PubChem BioAssay.
